Experimental data: PubChem BioAssay (EPA / NIEHS)
Active and inactive are the calls of the source. Rule for the calls: active = hit-call score of the fitted dose curve at least 0.9, where 1 is the maximum; inactive = score below 0.9.

Tests used:
[1] = biological target: Transcription factor E2F1 (Homo sapiens) (UniProt Q01094); assay: ATG_E2F_CIS: Attagene CIS-FACTORIAL HepG2 Assay for human E2F Transcription Factor 1 (AID 2282935); settings: HepG2 Attagene cis-reporter, E2F reporter RNA transcripts; actives raise or lower the signal
Transcription factor E2F1 (Homo sapiens), sequence (Q01094 whole entry, looked up): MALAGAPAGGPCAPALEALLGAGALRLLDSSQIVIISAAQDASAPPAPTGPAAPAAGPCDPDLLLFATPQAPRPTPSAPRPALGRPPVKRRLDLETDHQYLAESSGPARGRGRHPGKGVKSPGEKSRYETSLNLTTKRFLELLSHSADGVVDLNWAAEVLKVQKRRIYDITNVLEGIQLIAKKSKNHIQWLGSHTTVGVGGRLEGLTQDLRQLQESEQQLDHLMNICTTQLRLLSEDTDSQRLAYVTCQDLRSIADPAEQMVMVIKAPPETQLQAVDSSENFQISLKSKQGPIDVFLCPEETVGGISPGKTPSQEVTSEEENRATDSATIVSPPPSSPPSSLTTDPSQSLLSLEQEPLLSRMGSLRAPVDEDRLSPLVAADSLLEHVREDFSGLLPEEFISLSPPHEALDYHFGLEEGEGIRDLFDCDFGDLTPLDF
Procedure, shortened: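 Gain or loss of reporter transcript, fitted against DMSO, reflects E2F1-driven transcription. Transiently transfected HepG2 dosed 24 h before RNA isolation. Quantified by fluorescent RT-PCR products separated by capillary electrophoresis.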

[2] = ATG_E_Box_CIS: Attagene CIS-FACTORIAL HepG2 Assay for human Enhancer Box (E-box) (AID 2282936); settings: HepG2 E-box cis-reporter transcription, actives raise or lower the signal
Procedure, shortened: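 E-box-driven reporter transcripts measured in transiently transfected HepG2 after 24 h exposure: RNA reverse-transcribed, PCR-amplified, fluorescently labelled, digested and resolved by capillary electrophoresis. Gain or loss relative to DMSO.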

[3] = ATG_M_61_CIS: Attagene CIS-FACTORIAL HepG2 Assay for M61 Transcription Factor (Internal Marker) (AID 2282937); settings: HepG2 Attagene CIS-FACTORIAL M61 internal marker reporter; actives raise or lower the signal
Procedure, shortened: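 This endpoint serves as an internal background control within a multiplexed HepG2 cis-reporter panel. Cells are exposed for 24 h; reporter mRNA is amplified, fluorescently labelled and sized by capillary electrophoresis, with DMSO as negative control.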

[4] = ATG_EGR_CIS: Attagene CIS-FACTORIAL HepG2 Assay for human Early Growth Response 1 (EGR1) (AID 2282938); settings: HepG2 Attagene CIS-FACTORIAL EGR reporter mRNA; actives raise or lower the signal
Procedure, shortened: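 HepG2, transient MRTU transfection (cis promoters), 24 h compound. RNA → RT (oligo-dT) → PCR → 6-FAM labelling → HpaI cut → CE fluorescence. Bidirectional fit, DMSO baseline.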

[5] = ATG_ERE_CIS: Attagene CIS-FACTORIAL HepG2 Assay for Estrogen Response Element (ERE) (AID 2282940); settings: HepG2 ERE cis-reporter, Attagene RNA transcript; actives raise or lower the signal
Procedure, shortened: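 Transient MRTU transfection of human HepG2; cis-element promoters; 24 h dosing; total RNA → RT (oligo dT) → PCR → 6-FAM primer extension → HpaI digest → CE fluorescence. Bidirectional fit, DMSO baseline.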

[6] = ATG_Ets_CIS: Attagene CIS-FACTORIAL HepG2 Assay for human Erythroblast Transformation Specific (ETS) (AID 2282941); settings: HepG2 ETS cis-reporter transcription, actives raise or lower the signal
Procedure, shortened: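 Cis-regulated reporter mRNA induction in HepG2 (transient transfection), 24 h exposure, RT-PCR plus capillary electrophoresis detection; DMSO serves as negative control and baseline.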

[7] = biological target: Hepatocyte nuclear factor 3-beta (Homo sapiens) (UniProt Q9Y261); assay: ATG_FoxA2_CIS: Attagene CIS-FACTORIAL HepG2 Assay for human Forkhead box A2 (FOXA2) (AID 2282942); settings: HepG2 cis-reporter transcription factor activity, 24 h; actives raise or lower the signal
Hepatocyte nuclear factor 3-beta (Homo sapiens), sequence (Q9Y261 whole entry, looked up): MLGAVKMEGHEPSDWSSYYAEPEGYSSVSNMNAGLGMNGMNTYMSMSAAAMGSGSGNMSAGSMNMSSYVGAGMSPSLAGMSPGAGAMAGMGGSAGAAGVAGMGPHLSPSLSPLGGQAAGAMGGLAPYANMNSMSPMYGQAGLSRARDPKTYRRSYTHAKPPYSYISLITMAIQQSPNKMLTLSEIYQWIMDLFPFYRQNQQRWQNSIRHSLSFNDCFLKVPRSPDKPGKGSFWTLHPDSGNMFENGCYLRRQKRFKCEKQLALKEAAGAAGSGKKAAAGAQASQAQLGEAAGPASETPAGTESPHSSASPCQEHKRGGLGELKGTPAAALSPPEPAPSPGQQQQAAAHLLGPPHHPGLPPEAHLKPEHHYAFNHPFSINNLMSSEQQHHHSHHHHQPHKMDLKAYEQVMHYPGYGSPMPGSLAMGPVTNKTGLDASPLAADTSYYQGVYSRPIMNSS
Procedure, shortened: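 Cells: HepG2, transient multiplex reporter transfection. Exposure 24 h. Detection: reporter-specific RT-PCR, fluorescent labelling, restriction digest, capillary electrophoresis. Analysis: bidirectional curve fit, DMSO as negative control.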

[8] = ATG_FoxO_CIS: Attagene CIS-FACTORIAL HepG2 Assay for human Forkhead box O (FoxO) (AID 2282943); settings: HepG2 Attagene cis-reporter, FoxO element, mRNA; actives raise or lower the signal
Procedure, shortened: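 Endogenous transcription factor activity read from multiplexed cis-promoter reporter transcripts in transiently transfected HepG2, 24 h after dosing. Reporter RNA measured via RT-PCR plus capillary electrophoresis of FAM-labeled products; gain or loss relative to DMSO.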

[9] = ATG_GATA_CIS: Attagene CIS-FACTORIAL HepG2 Assay for human GATA Binding Protein (AID 2282944); settings: HepG2 GATA cis-element reporter, Attagene multiplex mRNA; actives raise or lower the signal
Procedure, shortened: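 Transient MRTU transfection, HepG2, 24 h compound exposure. Total RNA → oligo(dT) RT → PCR → 6-FAM primer extension → HpaI cut → CE. Bidirectional fit vs DMSO.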

[10] = ATG_M_19_CIS: Attagene CIS-FACTORIAL HepG2 Assay for M19 Transcription Factor (Internal Marker) (AID 2282939); settings: HepG2 Attagene CIS-FACTORIAL M19 internal marker reporter; actives raise or lower the signal
Procedure, shortened: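 Transfect HepG2 with MRTU reporter library → dose chemical, 24 h → isolate total RNA, reverse-transcribe with oligo(dT) → PCR, 6-FAM label, HpaI cut (2 h, 37 C) → capillary electrophoresis. Bidirectional fit vs DMSO.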

| SMILES | outcome [1] | outcome [2] | outcome [3] | outcome [4] | outcome [5] | outcome [6] | outcome [7] | outcome [8] | outcome [9] | outcome [10] | AC50 [5] | AC50 [4] | AC50 [6] | AC50 [8] |
| --- | --- | --- | --- | --- | --- | --- | --- | --- | --- | --- | --- | --- | --- | --- |
| CCCCC(CC)COC(=O)CCCCC(=O)OCc1ccccc1 (stereo not drawn) | inactive | inactive | inactive | inactive | inactive | inactive | inactive | inactive | inactive |  |  |  |  |  |
| CCCOc1sc(C(=O)N2CCC(c3cc(CN)ccc3F)CC2)c(C)c1Br | inactive | inactive | inactive | inactive |  | inactive | inactive | inactive | inactive | inactive | 2.72 µM (active) |  |  |  |
| CC(=O)CC(C)(C)O | inactive | inactive | inactive | inactive | inactive | inactive | inactive | inactive | inactive |  |  |  |  |  |
| C#C[C@]1(O)CC[C@H]2[C@@H]3CCC4=CC(=O)CC[C@@H]4[C@H]3CC[C@@]21C | inactive | inactive | inactive | inactive |  | inactive |  | inactive | inactive |  |  |  |  |  |
| CCCCCCC(=O)O | inactive | inactive | inactive | inactive | inactive | inactive | inactive | inactive | inactive |  |  |  |  |  |
| O=C(OCCOCCOC(=O)c1ccccc1)c1ccccc1 | inactive | inactive | inactive | inactive | inactive | inactive | inactive | inactive | inactive |  |  |  |  |  |
| CCC(C)(C)C1CCC(O)CC1 (stereo not drawn) | inactive | inactive | inactive | inactive |  | inactive | inactive | inactive | inactive |  |  |  |  |  |
| CC(O)C(=O)O (stereo not drawn) | inactive | inactive | inactive | inactive | inactive | inactive | inactive | inactive | inactive |  |  |  |  |  |
| COc1ccc([N+](=O)[O-])cc1N | inactive | inactive | inactive | inactive | inactive | inactive | inactive | inactive | inactive |  |  |  |  |  |
| O=[N+]([O-])c1ccc(O)cc1 | inactive | inactive | inactive | inactive | inactive | inactive | inactive | inactive | inactive |  |  |  |  |  |
| Nc1cccc2c(N)cccc12 | inactive | inactive | inactive | inactive | inactive | inactive | inactive | inactive | inactive |  |  |  |  |  |
| COCC(C)O (stereo not drawn) | inactive | inactive | inactive | inactive | inactive | inactive | inactive | inactive | inactive |  |  |  |  |  |
| CN1CCN(c2ccccc2/C=C2\SCCN(c3ccc(Cl)c(Cl)c3)C2=O)CC1 | inactive | inactive | inactive | inactive | inactive | inactive | inactive | inactive | inactive |  |  |  |  |  |
| CC(C)(C)CC(C)(C)c1ccc(O)c(-n2nc3ccccc3n2)c1 | inactive | inactive | inactive | inactive | inactive | inactive | inactive | inactive | inactive |  |  |  |  |  |
| NC(=O)N(O)[C@@H]1C=C[C@H](Oc2cccc(Oc3ccc(F)cc3)c2)C1 | inactive | inactive | inactive |  | inactive | inactive | inactive | inactive | inactive |  |  | 33 µM (active) |  |  |
| FC(F)(I)C(F)(F)C(F)(F)C(F)(F)C(F)(F)C(F)(F)I | inactive | inactive | inactive |  |  |  | inactive |  | inactive |  | 0.0192 µM (active) | 16.4 µM (active) | 18.3 µM (active) | 17.4 µM (active) |
| CCCCCCCCCCCCCCCS(=O)(=O)Oc1ccccc1 | inactive | inactive | inactive | inactive | inactive | inactive | inactive | inactive | inactive |  |  |  |  |  |
| CC(O)CO (stereo not drawn) | inactive | inactive | inactive | inactive | inactive | inactive | inactive | inactive | inactive |  |  |  |  |  |
| Oc1cc2ccccc2c2ccccc12 | inactive | inactive | inactive | inactive | inactive | inactive | inactive | inactive | inactive |  |  |  |  |  |
| CCCCCCCCCCCCN1CCCC1=O | inactive | inactive | inactive | inactive | inactive | inactive | inactive | inactive | inactive |  |  |  |  |  |
